EWS-Fli block: inhibitors of EWS/Fli oncoprotein transcriptional activity; 350,000 tested, 0.67% active; A673 NR0B1-luciferase reporter, viability-normalised; AID 651661; inhibition, % at 12.6 µM;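 active = mean inhibition of at least 50% after viability correction, with every replicate also passing that limit; inconclusive = mean reaches 50% but only one of two replicates passes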;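 note: firefly luciferase signal divided by Alamar Blue viability fluorescence both relative to DMSO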
PAX8 reporter: lowers PAX8-driven luciferase in RMG-I cells | RMG-I TPO-luciferase reporter, SteadyGlo, 24 h | inhibition, % at 12.6 µM | 360,000 tested, 1.2% active;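 active = mean replicate inhibition at least 60% with every replicate also reaching 60%; inconclusive = only one of the two criteria is met; inactive = mean below 60% and not all replicates reaching 60%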;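 note: luciferase light reporting Pax8 driven TPO promoter activity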
LGR2 inh: inhibitors of bursicon-induced Drosophila LGR2 receptor cAMP signaling. HEK293 LGR2, CRE-luciferase, bursicon-stimulated, 4 h. inhibition, % at 9.99 µM. 380,000 tested, 0.35% active;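 active = drop in luminescence signal, shown as inhibition above about 50% in the replicate tests, limit read from the data, passing the limit was not always enough; inconclusive = probably only some replicates passing the limit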;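 note: agonist challenge used bursicon conditioned medium at about half maximal strength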
TROY signal inh: inhibitors of TROY-dependent NF-kB signaling | inhibition, % at 10 µM | 360,000 tested, 0.98% active | Q293 LMP1-TROYcd NF-kB luciferase reporter, 4 h;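 active = compounds whose plate-normalised and pattern-corrected inhibition of the luciferase reporter signal at the single screening dose is 50% or more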
TWEAK Fn14 block: TWEAK-Fn14 signaling inhibition. TWEAK-stimulated Fn14 reporter cells, luciferase luminescence, 8 h. inhibition, % at 10 µM. 360,000 tested, 2% active. AID 1159606; in the data active = inhibition above about 50%
Numbers stand for hits; n = inactive; u = inconclusive; x = not tested or not shown; ! = not confirmed by another sample. The list is not random: actives were taken first. Their share in the collection is about 2.8%.

SMILES	EWS-Fli block	PAX8 reporter	LGR2 inh	TROY signal inh	TWEAK Fn14 block
O=C(NCCC1=CCCCC1)C1CC(=O)N(Cc2ccccc2)C1 (stereo not given)	x	n	n	n	95
NC(=O)c1ncn2c(=O)n(CCCl)nnc12	n	81	n	x	x
CCN1CCN(C(=O)c2cnn3c(C(F)F)cc(-c4ccc(C)cc4)nc23)CC1	x	x	x	n	n
O=C(C[C@H]1CC[C@H]2[C@@H](COC[C@@H](O)CN2C(=O)c2ccccc2F)O1)N1CCOCC1	n	n	n	x	x
CCCC#Cc1ccc([C@@H]2[C@H]3CN(S(=O)(=O)Cc4ccccc4)CC(=O)N3[C@H]2CO)cc1	n	x	n	x	x
COc1ccccc1NC(=O)c1oc2ccccc2c1NC(=O)c1cc(OC)c(OC)c(OC)c1	60	x	n	n	n
O=C(O)CSc1nnc(-c2ccco2)o1	x	n	x	n	n
O=C(c1cc([N+](=O)[O-])ccc1N1CCOCC1)N1CCN(c2ccccc2)CC1	x	90.8	n	n	n
Cc1ccc(NC(=O)Nc2cccnc2)cc1NC(=O)Nc1cccnc1	n	n	n	n	58
COc1ccc(N2CCN(C(=O)c3ccccc3)CC2)c([N+](=O)[O-])c1	n	n	n	n	n
O=C(Nc1sc2c(c1C(=O)O)CCCCC2)c1ccco1	x	x	x	n	56
COc1ccc(NC(=O)N(C)C[C@H]2Oc3ncc(C#C[C@@H](C)O)cc3C(=O)N([C@H](C)CO)C[C@@H]2C)cc1	n	x	n	x	x
CN1CCN(C(=O)/C(=C/c2cccc([N+](=O)[O-])c2)NC(=O)c2ccccc2)CC1	n	n	n	n	55
COc1ccc([Si](C)(C)[C@@H]2[C@@H](CCO)O[C@]3(C(=O)N(Cc4ccccc4)c4ccc(N5C(=O)c6cccc7cccc5c67)cc43)[C@H]2C)cc1	n	88	x	x	x
CCCC#Cc1cnc2c(c1)C(=O)N([C@H](C)CO)C[C@@H](C)[C@H](CN(C)C(=O)C1CCC1)O2	n	x	n	x	x
C[C@H](CO)N1C[C@H](C)[C@H](CN(C)S(=O)(=O)c2cn(C)cn2)Oc2c(NC(=O)Nc3ccc4c(c3)OCO4)cccc2C1=O	n	x	n	x	x
COc1ccc(CN(C)C[C@H]2Oc3ccc(N(C)C)cc3CC(=O)N([C@@H](C)CO)C[C@H]2C)cc1	n	n	n	x	x
O=C(Nc1cccc(-c2nc3ccccc3s2)c1)c1ccc2c(c1)OCO2	n	x	n	n	n
COC(=O)c1ccc2nc(NC(=O)CSCC(=O)OCC(=O)c3ccccc3)sc2c1	n	n	n	n	n
CC1=CC(C)(C)N(C(=O)CCl)c2ccccc21	n	n	n	n	n
O=C(NN=C1CCCC1)c1n[nH]c2c1CCC2	n	n	n	n	n
CCOC(=O)C1=C(Cn2cnc3ccccc32)NC(=O)NC1c1cc(C)ccc1C (stereo not given)	x	x	n	52	n
CC(=O)N1CCc2c(sc(NC(=O)c3ccc([N+](=O)[O-])o3)c2C(N)=O)C1	n	86.6	n	n	n
CCN(C[C@H]1N[C@@](CC)(C(=O)OC)[C@H]2C(=O)N(C)C(=O)[C@@H]12)S(=O)(=O)c1ccc(C(F)(F)F)cc1	n	n	n	n	n
Cc1ccc(/C=C/C(=O)c2c(C)cc(C)[nH]c2=O)cc1	n	x	69.6	n	86.0
SMILES	EWS-Fli block	PAX8 reporter	LGR2 inh	TROY signal inh	TWEAK Fn14 block
COC(=O)c1ccccc1NC(=S)NC(=O)c1ccccc1	x	x	x	x	84
C[C@@H]1CCCCO[C@@H](CN(C)S(=O)(=O)c2ccc(Cl)cc2)[C@H](C)CN([C@@H](C)CO)C(=O)c2cc(NS(=O)(=O)c3cccs3)ccc2O1	n	n	n	x	x
Cc1ccc(S(=O)(=O)N(C)C[C@@H]2Oc3c(NS(=O)(=O)c4cccs4)cccc3C(=O)N([C@@H](C)CO)C[C@@H]2C)cc1	n	n	n	x	x
Cc1ccc(S(=O)(=O)Nc2ccc3c(c2)C(=O)N([C@@H](C)CO)C[C@H](C)[C@H](CN(C)S(=O)(=O)c2ccccc2)OCCCC[C@H](C)O3)cc1	n	67	n	x	x
CCN1CCN(c2cc(C)c3cc(NC(=S)N(C)Cc4ccccc4)ccc3n2)CC1	n	n	n	n	n
Cc1cc2c(=O)oc(-c3ccc(F)cc3)nc2s1	n	n	n	n	52.7
Cc1ccc(NC(=O)c2cccc(S(=O)(=O)N(C)c3ccccc3)c2)cc1S(=O)(=O)N1CCOCC1	x	x	n	n	54
C[C@@H]1CCCCO[C@H](CN(C)C(=O)C2CCCCC2)[C@@H](C)CN([C@@H](C)CO)C(=O)c2cc(NC(=O)Nc3ccc(C(F)(F)F)cc3)ccc2O1	n	x	n	x	x
COc1cc(Nc2ccn3nc(-c4ccccc4Cl)cc3n2)cc(OC)c1OC	n	n	n	n	60.5
O=C(Nc1cccc(S(=O)(=O)N2CCCCC2)c1)c1ccccc1NS(=O)(=O)c1ccc(F)cc1	n	n	n	54.1	58.0
O=C(CSc1nc(-c2ccccc2)c(-c2ccccc2)o1)N1CCCCC1	n	n	n	n	n
CCn1c(SCC(=O)Nc2nc(-c3ccc(C)cc3)cs2)nnc1-c1ccccc1	x	n	x	n	n
O=c1c2cc3c(cc2[nH]c(=S)n1CCN1CCOCC1)OCO3	x	x	x	77.9	n
O=C(NC1CCCCC1)N1CC(=O)N2[C@@H](CO)[C@@H](c3ccc(-c4cccnc4)cc3)[C@@H]2C1	n	x	n	x	x
O=c1oc2c(O)c(O)cc3c(=O)oc4c(O)c(O)cc1c4c23	x	x	x	n	88
CC1C=NC(S(=O)(=O)N2CC[C@H]3[C@@H](CO)N(C)c4ccc(C#Cc5cccnc5)cc4[C@H]32)=N1 (stereo not given in full)	n	n	n	x	x
COCCNc1nc(Oc2cccc(F)c2)c2sccc2n1	n	n	n	n	n
CN1C[C@@H]2[C@@H]3C(=O)N(Cc4ccccc4)C(=O)[C@@H]3[C@](Cc3ccccc3)(C1=O)N2C(=O)c1ccc(C(C)(C)C)cc1	n	99	n	n	n
CNC[C@@H]1Oc2c(NC(=O)C3CCCCC3)cccc2C(=O)N([C@H](C)CO)C[C@@H]1C	n	x	n	x	x
COc1ccc(-c2c(-c3ccc(O)cc3O)n[nH]c2C(F)(F)F)cc1	n	n	n	n	n
Cc1nn(C)cc1NC(=O)C[C@@H]1CC[C@@H]2[C@H](COc3ccc(NC(=O)C4CCOCC4)cc3C(=O)N2C)O1	n	n	n	x	x
COc1ccc(NC(=O)CN(C)CC(=O)Nc2cccc(F)c2)cc1S(=O)(=O)N1CCCCC1	n	n	n	n	n
C[C@@H]1CN([C@H](C)CO)C(=O)c2cc(NS(=O)(=O)c3ccc(Cl)cc3)ccc2O[C@@H](C)CCCCO[C@H]1CN(C)Cc1ccc2c(c1)OCO2	n	89.9!	n	x	x
CC(=O)N(/N=C1\Sc2ccccc2C1=O)c1ccccc1C	x	x	x	n	n
Cc1noc(C)c1S(=O)(=O)Nc1cccc2c1O[C@H](CN(C)CC1CCCCC1)[C@H](C)CN([C@@H](C)CO)C2=O	n	n	n	x	x
O=C(NCc1ccncc1)C(=O)Nc1nc(C23CC4CC(CC(C4)C2)C3)cs1	x	x	n	57	76
COC(=O)c1ccc(Cl)c(NC(=O)CN(c2ccccc2)S(=O)(=O)c2ccc(OC)cc2)c1	n	n	n	n	60
O=C(C[C@H]1C=C[C@H](NC(=O)Cc2cccnc2)[C@@H](CO)O1)Nc1ccccc1	n	n	n	x	x

High-throughput results (PubChem)
